In PubChem BioAssay AID593 (National Center for Advancing Translational Sciences (NCATS), 2007):
Screen size: about 59,000 compounds; about 540 (0.92%) were called active. Inconclusive results (about 33%) are left out. Rule as the data show it: active = max fluorescein-equivalent concentration above about 10 nM; inconclusive = between about 1.1 nM and that limit; inactive = weaker than that. The entries come from a sample that favours actives as a whole.

assay: qHTS Assay for Spectroscopic Profiling in Fluorescein Spectral Region; conditions: Compound autofluorescence, 480/540 nm; max fluorescein-equivalent concentration: hits give high values; outcome: fluorescein-equivalent
From the text: NIH Molecular Libraries Screening Centers Network [MLSCN]
NIH Chemical Genomics Center [NCGC]
Occasionally, the artifactual effect may originate from the compound's own spectral or other biophysical properties which generally tend to track its assay concentration. Pre-screening/profiling the library with respect to the compounds' spectral properties should help one exclude false positives early on. While the most informative fluorescent profiling data set is obtained by performing a full excitation and emission scan of each well by using a monochromator-based plate reader, such an approach is practical only on a very limited scale as scanning each well requires long time. An alternative approach, applied here, is to perform plate reader scans using selected excitation and emission wavelength pairs to generate a multidimensional relational database that correlates compound concentration and the respective relative fluorescence intensity at a given wavelength set. A standard curve of fluorescein present on each plate as six-point concentration series, was used to compute a normalized fluorescence response, termed dye-equivalent concentration, for each compound at each concentration.
NCGC Assay Protocol Summary:
100 mM Tris buffer, pH 8.0
The wells in columns 1 through 4 of a Kalypsys polypropylene 1536-well compound plate were filled with standard solutions of fluorophore corresponding to the spectral region of interest. Solutions of Fluorescein were placed in the following wells: Q1, R1: 3 mM, Q2, R2: 300 uM, Q3, R3: 30 uM, Q4, R4: zero (DMSO), S1, T1: 3 uM, S2, T2: 900 nM, S3, T3: 300 nM, S4, T4: zero (DMSO).
Six uL of buffer were dispensed to 1536-well Greiner black plates. Compounds and dye standards (23 nL) were transferred via Kalypsys PinTool. The plates were incubated for 15 min at room temperature, and then read on ViewLux (Perkin-Elmer) High-throughput CCD imager using 480 nm and 540 nm excitation and emission filter set.
Keywords: NIH Roadmap, MLSCN, MLI, MLSMR, qHTS, NCGC, Fluorescein, Fluorescent Profiling.

Structure (SMILES) | max fluorescein-equivalent concentration
CN1C2C=C(N(C(=O)c3ccc(Cl)cc3)c3ccccc3)CC1CC2 (stereo not given) | 10 nM (active)
CC(C)CCC1(CCN)C(=O)NC(=O)NC1=O | inactive
CCN1C[C@@]2(COC)CC[C@H](OC)[C@]34[C@@H]1[C@]1(OCO[C@@]15C[C@@H](OC)C1C[C@H]3[C@H]5[C@@H]1OC)[C@H](O)[C@@H]24 | inactive
COc1ccc(-c2nc(CS(=O)CC(=O)N3CCC4(CC3)OCCO4)c(C)o2)cc1 (stereo not given) | inactive
CCC(=NCc1ccco1)c1c(O)n(Cc2ccccc2)c(=O)[nH]c1=O | inactive
